Compound activity from PubChem BioAssay.
GALR2 ag: activates the human galanin receptor 2; O43603; GALR2-expressing cells, agonist activation read-out; activation, % (concentration not given with the values); hit rate 0.48% among 140,000; in the data active means activation above about 5%, passing the limit was not always enough
S1P2 blocker: blocks the human S1P2 receptor. O95136. cell-based S1P2 antagonist assay, inhibition at 5 uM. inhibition, % at 5 µM. hit rate 0.21% among 97,000. AID 736; in the data active means inhibition above about 45%;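 further: CRE beta-lactamase reporter cells expressing human S1P2 stimulated with S1P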
Target sequence (O95136 whole entry, looked up): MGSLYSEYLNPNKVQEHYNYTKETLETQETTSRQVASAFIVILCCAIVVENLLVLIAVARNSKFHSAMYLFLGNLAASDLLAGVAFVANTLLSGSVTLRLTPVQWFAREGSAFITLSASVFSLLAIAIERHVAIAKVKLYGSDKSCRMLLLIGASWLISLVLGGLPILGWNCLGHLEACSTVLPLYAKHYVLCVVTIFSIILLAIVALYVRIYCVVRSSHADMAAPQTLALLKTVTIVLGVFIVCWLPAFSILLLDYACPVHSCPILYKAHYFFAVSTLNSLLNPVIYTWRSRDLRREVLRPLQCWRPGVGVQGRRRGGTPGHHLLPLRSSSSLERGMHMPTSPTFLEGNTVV
GALR2 antag: blocks the human galanin receptor 2; inhibition, % at 4 µM; hit rate 0.39% among 140,000; GALR2-expressing cells, antagonist mode; O43603; in the data active means inhibition above about 27%;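 further: cells stimulated with galanin 1-16 at roughly its EC80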
S1P2 agonist: activates the human S1P2 receptor | S1P2-expressing cell line, agonist reporter read-out | AID 729 | activation, % at 4.5 µM | O95136 | hit rate 0.46% among 97,000; in the data active means activation above about 16%
GALR2 ag confirm: confirmation of human galanin receptor 2 (GALR2) agonists; activation, % at 5.6 µM; AID 864; hit rate 10% among 460; shares compounds with GALR2 ag; GALR2-expressing cells, agonist activation; in the data active means activation above about 8.4%
BLA activ ctr: activates beta-lactamase reporter in GALR2 agonist counterscreen | CHO NFAT-bla reporter, beta-lactamase FRET activation | AID 865 | activation, % at 5.6 µM | shares compounds with GALR2 ag | hit rate 10% among 460;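 active means activation above the screen-wide mean activation plus 3 SD, cut at about 8% in these data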
Large screens that a line does not name were inactive (follow-up assays come after a bar, where shown). An excerpt weighted towards active compounds, which were near 1.1% of everything screened.

COc1ccccc1CNC(=O)c1cn(C)c(=O)c2cc(OC)c(OC)cc12	none
Cc1ccc(C(=O)N[C@H](C(=O)OCc2cc(=O)oc3cc(C)ccc23)C(C)C)cc1	none (no result: S1P2 blocker, S1P2 agonist)
COc1ccc(CC(=O)Nc2cccc(-c3nnc(-c4ccccc4)o3)c2)cc1OC	S1P2 blocker 56
CN(C)S(=O)(=O)c1cc(NC(=O)COC(=O)C2CSC3(C)CCC(=O)N23)ccc1Cl (stereo not drawn)	none (no result: S1P2 blocker, S1P2 agonist)
CCCCn1nc(NC(=O)c2cccs2)c2cc3ccccc3nc21	none | GALR2 ag confirm inactive | BLA activ ctr inactive
Cc1ccc(COCC(CC(C)C)N2CCN(C(=O)c3cccc(C(F)(F)F)c3)CCC2=O)cc1 (stereo not drawn)	GALR2 ag 8.9 (no result: S1P2 blocker, S1P2 agonist) | GALR2 ag confirm inactive | BLA activ ctr inactive
O=C1c2cccc3c(N4CCCCC4)ccc(c23)C(=O)N1c1ccccn1	none
CC(C)n1c(=NC(=O)c2ccco2)c(C#N)cc2c(=O)n3ccccc3cc21	GALR2 ag 6.3 (no result: S1P2 blocker, S1P2 agonist)
Cc1ccc(S(=O)(=O)/N=S(\C)CC2CC2(Cl)Cl)cc1 (stereo not drawn)	none
CCCCCCc1cc2cc(C(N)=O)c(=N)oc2cc1O	GALR2 ag 105, S1P2 agonist 39 | GALR2 ag confirm inactive | BLA activ ctr 23
O=C(Nc1cccc(NC(=S)NC(=O)c2cccs2)c1)c1ccccc1	none (no result: S1P2 blocker, S1P2 agonist)
Cn1c(N=NC(=O)c2ccccc2)c(O)c2ccccc21	none (no result: S1P2 blocker, S1P2 agonist)
CC1CC(C)CN(CCCNC(=O)c2csc3c2CCCC3)C1 (stereo not drawn)	GALR2 ag 108 | GALR2 ag confirm inactive | BLA activ ctr inactive
Cc1ccc(NC(=O)Cn2c(/C=C/c3ccccc3)nc3ccccc32)cc1C	none | GALR2 ag confirm inactive | BLA activ ctr inactive
CCCNC(=O)c1c(N)n(-c2cc(OC)cc(OC)c2)c2nc3ccccc3nc12	GALR2 ag 14 (no result: S1P2 blocker, S1P2 agonist)
Cc1ccc(C)c(NC(=S)NC(NC(=O)N(C)C)C(Cl)(Cl)Cl)c1 (stereo not drawn)	none
CCCCc1cc(O)c(CCCC)c(O)c1	GALR2 ag 9.8 | GALR2 ag confirm 12 | BLA activ ctr 27
CC1(C)CC(=O)C(C=Nc2ccc(O)cc2)=C(O)C1	none
CC(=O)C1=C(O)C(=O)N(c2nccs2)C1c1ccccc1 (stereo not drawn)	none
COC(=O)c1cc(NC(=O)c2c(F)c(F)c(F)c(F)c2F)cc(C(=O)OC)c1	none (no result: S1P2 blocker, S1P2 agonist)
O=C(CSc1nc2c(c(=O)n1-c1ccc(Cl)cc1)SCC2)N1CCCC1	none (no result: S1P2 blocker, S1P2 agonist)
CC(=O)Nc1ccc(Br)cc1C(=O)C(=O)O	none (no result: S1P2 blocker, S1P2 agonist)
Cc1cccc(COc2ncnc3nc[nH]c23)c1	none (no result: S1P2 blocker, S1P2 agonist)
OCCn1c(CSc2nnc(-c3ccco3)n2-c2ccccc2)nc2ccc(Cl)cc21	S1P2 agonist 34
CCCCCCc1cc2cc(S(=O)(=O)c3ccc(F)c(Cl)c3)c(=O)oc2cc1O	GALR2 ag 19 (no result: S1P2 blocker, S1P2 agonist) | GALR2 ag confirm 26 | BLA activ ctr 50
CCCCC(CC)Cn1c2nc3ccccc3nc2c2c(=N)oc(C)nc21 (stereo not drawn)	none
Cc1ccc(CCNC(=O)c2ccc(CS(=O)(=O)Cc3ccccc3F)o2)cc1	none
CCOC(=O)c1[nH]c2c(c1C)C(=O)CC(c1ccc(OCC)c(OC)c1)C2 (stereo not drawn)	none
COc1ccc(CCC(=O)OCC(=O)c2ccc(C)cc2)cc1	none (no result: S1P2 blocker, S1P2 agonist)
Cc1nnc(SCC(=O)NNC(=O)C(C)C)[nH]c1=O	none (no result: S1P2 blocker, S1P2 agonist)
CN1CCN(C(=S)NC(=O)/C=C/c2cccc3ccccc23)CC1	GALR2 ag 22 | GALR2 ag confirm inactive | BLA activ ctr inactive
CCN(CC(=O)Nc1cc(C)nn1-c1nc(C)cc(C)n1)Cc1ccccc1	none
CCCCC(CC)Cn1c(N)c(C#N)c2nc3ccccc3nc21 (stereo not drawn)	GALR2 ag 35, S1P2 agonist 50
CCCOC(=O)c1[nH]c2c(c1C)C(=O)CC(c1ccc(OC)c(OC)c1)C2 (stereo not drawn)	GALR2 ag 5.2 (no result: S1P2 blocker, S1P2 agonist)
O=C(Cc1ccccc1)NC(=S)Nc1cccc(C(F)(F)F)c1	none
Cn1c(=O)[nH]c(=O)c2c1nc(N1CCNCC1)n2Cc1cccc2ccccc12	GALR2 ag 15 | GALR2 ag confirm inactive | BLA activ ctr inactive
NC(=O)C1CC(=O)N(c2ccc(OCC(=O)Nc3cccc(C(F)(F)F)c3)cc2)C1 (stereo not drawn)	none | GALR2 ag confirm inactive | BLA activ ctr inactive
CCn1cc(C2=NOC(C(=O)Nc3cc(C)nn3-c3ccccc3)C2)c(C)n1 (stereo not drawn)	GALR2 ag 11 (no result: S1P2 blocker, S1P2 agonist) | GALR2 ag confirm inactive | BLA activ ctr inactive
